Data as given in the supplement of paper PMC11732987, “Enantioselective OTUD7B fragment discovery through chemoproteomics screening and high-throughput optimisation” (Communications Chemistry, 2025).

Columns and labels:
Assay in all cases: log2 ratio of Biotin-Ahx-Ub-VS probe labelling (fragment/DMSO); higher = less target engagement (more negative = stronger competition), active = hit call of the paper (q ≤ 0.05, log2 ratio ≤ -1)
Details in all cases: compound concentration: 200 uM; treatment time: 3 h
USP19 = biological target: T1, USP19 (UniProt O94966)
T1 sequence (whole entry): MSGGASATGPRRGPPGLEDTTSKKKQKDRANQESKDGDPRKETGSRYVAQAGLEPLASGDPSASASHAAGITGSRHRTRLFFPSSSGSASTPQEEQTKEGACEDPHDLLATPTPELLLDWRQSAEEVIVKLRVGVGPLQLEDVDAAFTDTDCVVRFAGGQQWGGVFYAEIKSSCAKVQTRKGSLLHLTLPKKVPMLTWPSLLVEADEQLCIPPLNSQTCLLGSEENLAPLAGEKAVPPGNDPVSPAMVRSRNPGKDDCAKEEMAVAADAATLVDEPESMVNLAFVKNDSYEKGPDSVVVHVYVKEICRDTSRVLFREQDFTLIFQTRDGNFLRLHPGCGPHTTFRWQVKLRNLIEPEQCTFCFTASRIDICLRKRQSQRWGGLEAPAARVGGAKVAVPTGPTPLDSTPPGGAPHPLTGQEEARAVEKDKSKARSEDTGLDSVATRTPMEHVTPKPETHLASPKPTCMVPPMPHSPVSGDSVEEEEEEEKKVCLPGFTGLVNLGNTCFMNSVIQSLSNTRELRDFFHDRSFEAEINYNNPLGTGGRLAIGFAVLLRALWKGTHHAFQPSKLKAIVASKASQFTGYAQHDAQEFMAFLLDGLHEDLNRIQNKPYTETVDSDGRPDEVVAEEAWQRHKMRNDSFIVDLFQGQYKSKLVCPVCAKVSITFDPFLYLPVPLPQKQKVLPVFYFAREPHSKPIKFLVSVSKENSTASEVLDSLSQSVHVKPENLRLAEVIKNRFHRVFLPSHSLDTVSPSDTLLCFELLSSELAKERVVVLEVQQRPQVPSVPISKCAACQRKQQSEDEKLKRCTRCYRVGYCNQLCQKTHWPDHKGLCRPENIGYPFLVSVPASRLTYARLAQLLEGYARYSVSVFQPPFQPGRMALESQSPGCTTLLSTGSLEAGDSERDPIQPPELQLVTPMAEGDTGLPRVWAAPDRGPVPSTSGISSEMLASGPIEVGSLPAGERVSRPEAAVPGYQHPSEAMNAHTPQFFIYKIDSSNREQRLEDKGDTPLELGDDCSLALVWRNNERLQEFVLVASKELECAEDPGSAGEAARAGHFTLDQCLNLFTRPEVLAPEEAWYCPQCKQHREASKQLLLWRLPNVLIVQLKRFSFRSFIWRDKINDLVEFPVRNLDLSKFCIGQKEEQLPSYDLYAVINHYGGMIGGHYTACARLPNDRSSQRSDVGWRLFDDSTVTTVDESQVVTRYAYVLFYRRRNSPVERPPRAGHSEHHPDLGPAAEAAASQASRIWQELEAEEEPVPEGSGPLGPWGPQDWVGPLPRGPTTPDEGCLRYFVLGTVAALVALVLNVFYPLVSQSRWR
In short: (§1)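 HEK293T lysate, 495 µg per sample in Tris/CHAPS/IGEPAL buffer with protease inhibitors, was treated in triplicate with fragment at 200 µM or vehicle for 3 h and then with Biotin-Ahx-Ub-VS at 0.5 µM final for 1 h. Labelled DUBs were NeutrAvidin-enriched, digested with LysC and trypsin, and run by diaPASEF LC-MS/MS. Spectronaut label-free quantities were global-median-normalised, and values are average log2 fragment/vehicle ratios by unpaired t-test on proteins with ≥2 unique peptides.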

USP24 = USP24 (UniProt Q9UPU5)
USP24, sequence (Q9UPU5 whole entry): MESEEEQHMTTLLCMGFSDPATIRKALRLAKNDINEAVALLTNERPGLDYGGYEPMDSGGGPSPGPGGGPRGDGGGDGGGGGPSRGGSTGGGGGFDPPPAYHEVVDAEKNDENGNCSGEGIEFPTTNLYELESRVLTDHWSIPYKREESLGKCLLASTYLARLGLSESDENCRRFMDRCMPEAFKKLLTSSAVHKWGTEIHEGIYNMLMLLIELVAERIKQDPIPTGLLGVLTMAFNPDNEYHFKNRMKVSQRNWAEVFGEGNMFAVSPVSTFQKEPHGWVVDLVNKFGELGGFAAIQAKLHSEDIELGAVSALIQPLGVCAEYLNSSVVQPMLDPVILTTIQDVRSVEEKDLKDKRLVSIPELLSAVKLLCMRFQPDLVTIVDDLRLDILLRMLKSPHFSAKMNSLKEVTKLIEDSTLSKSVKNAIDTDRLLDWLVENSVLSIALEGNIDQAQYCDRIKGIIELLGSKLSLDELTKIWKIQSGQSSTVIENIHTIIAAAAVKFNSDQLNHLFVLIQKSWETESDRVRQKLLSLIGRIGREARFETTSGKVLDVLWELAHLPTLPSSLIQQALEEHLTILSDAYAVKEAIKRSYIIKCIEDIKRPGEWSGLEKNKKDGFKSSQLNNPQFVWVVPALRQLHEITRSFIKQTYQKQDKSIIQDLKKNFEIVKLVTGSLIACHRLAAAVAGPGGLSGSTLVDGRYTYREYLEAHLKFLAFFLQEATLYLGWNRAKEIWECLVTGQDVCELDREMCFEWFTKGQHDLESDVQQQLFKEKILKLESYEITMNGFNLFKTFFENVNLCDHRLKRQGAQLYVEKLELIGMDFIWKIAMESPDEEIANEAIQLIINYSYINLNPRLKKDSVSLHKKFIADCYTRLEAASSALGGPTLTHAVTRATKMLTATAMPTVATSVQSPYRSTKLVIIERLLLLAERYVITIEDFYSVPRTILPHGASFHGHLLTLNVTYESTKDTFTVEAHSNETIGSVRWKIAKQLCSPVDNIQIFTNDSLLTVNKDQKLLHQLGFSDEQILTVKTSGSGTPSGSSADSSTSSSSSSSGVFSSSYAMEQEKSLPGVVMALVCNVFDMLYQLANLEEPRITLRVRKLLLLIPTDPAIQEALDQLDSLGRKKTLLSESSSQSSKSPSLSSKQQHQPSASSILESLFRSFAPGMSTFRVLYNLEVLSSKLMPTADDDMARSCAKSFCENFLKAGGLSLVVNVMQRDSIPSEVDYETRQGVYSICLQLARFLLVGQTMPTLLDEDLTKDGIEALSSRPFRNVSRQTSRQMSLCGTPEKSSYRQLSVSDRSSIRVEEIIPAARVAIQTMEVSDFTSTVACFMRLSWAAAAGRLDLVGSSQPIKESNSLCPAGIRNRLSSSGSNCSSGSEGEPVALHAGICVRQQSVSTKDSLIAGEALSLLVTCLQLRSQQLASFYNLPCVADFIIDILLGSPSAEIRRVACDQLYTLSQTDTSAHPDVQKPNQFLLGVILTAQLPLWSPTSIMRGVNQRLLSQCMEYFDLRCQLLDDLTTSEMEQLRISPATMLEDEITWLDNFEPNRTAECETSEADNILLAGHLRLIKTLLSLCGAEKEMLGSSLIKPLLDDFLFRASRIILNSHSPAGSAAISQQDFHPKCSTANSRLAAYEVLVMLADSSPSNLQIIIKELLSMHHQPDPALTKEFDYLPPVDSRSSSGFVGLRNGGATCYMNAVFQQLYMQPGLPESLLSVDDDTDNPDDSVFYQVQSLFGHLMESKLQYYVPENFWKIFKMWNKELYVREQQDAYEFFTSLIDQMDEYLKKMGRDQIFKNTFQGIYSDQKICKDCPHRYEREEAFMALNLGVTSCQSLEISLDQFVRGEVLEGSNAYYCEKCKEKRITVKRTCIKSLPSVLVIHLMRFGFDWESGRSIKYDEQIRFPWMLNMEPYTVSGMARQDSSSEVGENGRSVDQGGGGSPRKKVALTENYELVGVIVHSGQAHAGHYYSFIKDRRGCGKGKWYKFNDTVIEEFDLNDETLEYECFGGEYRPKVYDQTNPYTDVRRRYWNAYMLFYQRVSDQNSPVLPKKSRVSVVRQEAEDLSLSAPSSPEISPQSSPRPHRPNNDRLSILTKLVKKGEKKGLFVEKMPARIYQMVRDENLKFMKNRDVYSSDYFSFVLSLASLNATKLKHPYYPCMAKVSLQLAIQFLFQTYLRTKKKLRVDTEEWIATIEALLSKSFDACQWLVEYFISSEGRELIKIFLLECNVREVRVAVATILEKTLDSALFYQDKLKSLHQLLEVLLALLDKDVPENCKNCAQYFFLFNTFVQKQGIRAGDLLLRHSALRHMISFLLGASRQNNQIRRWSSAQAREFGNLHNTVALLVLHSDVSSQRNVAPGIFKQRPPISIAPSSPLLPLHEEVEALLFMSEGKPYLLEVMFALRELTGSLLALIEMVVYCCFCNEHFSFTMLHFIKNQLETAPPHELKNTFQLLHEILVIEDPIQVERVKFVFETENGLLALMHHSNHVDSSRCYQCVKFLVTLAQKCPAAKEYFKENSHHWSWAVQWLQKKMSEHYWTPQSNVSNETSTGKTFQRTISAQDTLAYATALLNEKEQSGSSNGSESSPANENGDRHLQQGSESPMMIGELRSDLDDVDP
In short: as §1

USP25 = biological target: T2, USP25 (UniProt Q9UHP3)
T2 sequence (whole entry): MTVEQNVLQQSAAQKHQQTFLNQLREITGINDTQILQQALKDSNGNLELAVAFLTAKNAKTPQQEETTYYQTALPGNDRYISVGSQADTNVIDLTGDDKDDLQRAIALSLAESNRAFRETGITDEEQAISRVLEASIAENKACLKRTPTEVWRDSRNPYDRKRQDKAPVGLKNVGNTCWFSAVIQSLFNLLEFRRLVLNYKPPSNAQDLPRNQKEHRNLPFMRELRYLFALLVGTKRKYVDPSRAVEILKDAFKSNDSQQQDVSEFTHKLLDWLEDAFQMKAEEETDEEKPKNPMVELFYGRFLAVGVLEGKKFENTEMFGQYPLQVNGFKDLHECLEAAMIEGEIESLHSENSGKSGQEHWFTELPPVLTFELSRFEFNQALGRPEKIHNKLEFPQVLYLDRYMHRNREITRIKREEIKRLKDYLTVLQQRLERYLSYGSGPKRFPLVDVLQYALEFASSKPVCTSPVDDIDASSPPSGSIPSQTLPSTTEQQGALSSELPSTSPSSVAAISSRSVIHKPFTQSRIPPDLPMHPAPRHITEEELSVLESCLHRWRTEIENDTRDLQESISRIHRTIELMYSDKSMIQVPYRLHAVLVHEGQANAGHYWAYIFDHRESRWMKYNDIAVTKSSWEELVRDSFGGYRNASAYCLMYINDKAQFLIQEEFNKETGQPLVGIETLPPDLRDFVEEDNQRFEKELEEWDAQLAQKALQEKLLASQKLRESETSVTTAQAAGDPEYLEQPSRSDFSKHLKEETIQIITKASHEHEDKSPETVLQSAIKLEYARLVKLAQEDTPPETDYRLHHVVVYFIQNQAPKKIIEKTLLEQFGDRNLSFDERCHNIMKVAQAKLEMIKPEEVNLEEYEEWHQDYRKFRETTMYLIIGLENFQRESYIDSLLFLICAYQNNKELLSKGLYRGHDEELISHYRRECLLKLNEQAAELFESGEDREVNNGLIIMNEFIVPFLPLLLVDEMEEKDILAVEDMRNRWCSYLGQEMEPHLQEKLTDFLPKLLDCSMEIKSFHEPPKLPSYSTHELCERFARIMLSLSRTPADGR
In short: as §1

USP28 = biological target: T3, USP28 (UniProt Q96RU2)
T3 sequence (whole entry): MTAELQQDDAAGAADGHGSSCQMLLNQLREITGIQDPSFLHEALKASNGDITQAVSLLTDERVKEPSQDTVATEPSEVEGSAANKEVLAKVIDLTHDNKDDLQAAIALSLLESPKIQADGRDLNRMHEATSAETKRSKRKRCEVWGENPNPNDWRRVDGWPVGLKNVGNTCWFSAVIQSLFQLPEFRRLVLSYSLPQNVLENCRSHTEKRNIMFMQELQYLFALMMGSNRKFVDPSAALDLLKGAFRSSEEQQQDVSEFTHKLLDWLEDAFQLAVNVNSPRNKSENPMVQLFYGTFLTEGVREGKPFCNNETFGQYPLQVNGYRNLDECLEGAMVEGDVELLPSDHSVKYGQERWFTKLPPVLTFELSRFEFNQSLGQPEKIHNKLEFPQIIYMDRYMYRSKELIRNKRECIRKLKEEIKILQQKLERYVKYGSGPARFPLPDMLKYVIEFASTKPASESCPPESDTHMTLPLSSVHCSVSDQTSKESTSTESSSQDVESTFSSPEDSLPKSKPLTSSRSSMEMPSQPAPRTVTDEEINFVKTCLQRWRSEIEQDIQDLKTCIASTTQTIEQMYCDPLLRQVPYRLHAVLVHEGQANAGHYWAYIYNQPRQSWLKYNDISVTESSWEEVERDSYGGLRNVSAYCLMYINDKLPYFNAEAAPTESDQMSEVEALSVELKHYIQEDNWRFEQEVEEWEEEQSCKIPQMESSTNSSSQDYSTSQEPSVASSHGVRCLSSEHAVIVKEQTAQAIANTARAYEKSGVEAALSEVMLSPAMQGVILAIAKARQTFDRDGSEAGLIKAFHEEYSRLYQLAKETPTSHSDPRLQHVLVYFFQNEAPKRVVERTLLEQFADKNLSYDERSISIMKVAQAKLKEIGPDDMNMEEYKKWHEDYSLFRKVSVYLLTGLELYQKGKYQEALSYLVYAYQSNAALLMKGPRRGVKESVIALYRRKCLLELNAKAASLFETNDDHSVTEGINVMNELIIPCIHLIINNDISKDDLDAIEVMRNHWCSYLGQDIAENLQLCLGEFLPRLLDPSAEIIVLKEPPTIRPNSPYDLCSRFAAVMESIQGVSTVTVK
In short: as §1

Measured: log2 ratio of Biotin-Ahx-Ub-VS probe labelling

Cc1ccc(CNC(=O)CCl)nc1C.Cl
inactive: USP19 -0.0635 | USP24 -0.467 | USP25 -0.436 | USP28 -0.456
